What all share (assay): NCI-60 one-dose screen, 48 h (100 = growth as untreated, 0 = no growth, -100 = all killed)
The subject of assay [1] is HT29 colon. To be noted: 10 µM unless noted.
Assay [2] has as its system SNB-75 CNS. To be noted: 10 µM unless noted.
For assay [3], the system named is SNB-19 CNS. As to conditions: 10 µM unless noted.
Assay [4] deals with U251 CNS. As to conditions: 10 µM unless noted.
Assay [5] concerns PC-3 prostate. To be noted: 10 µM unless noted.
Assay [6] relates to SK-MEL-5 melanoma. To be noted: 10 µM unless noted.
Assay [7] relates to UACC-62 melanoma. As to conditions: 10 µM unless noted.
In assay [8] the test system is LOX IMVI melanoma. To be noted: 10 µM unless noted.
Assay [9] concerns SK-MEL-28 melanoma. To be noted: 10 µM unless noted.
Assay [10] has as its system SK-MEL-2 melanoma. To be noted: 10 µM unless noted.
In assay [11] the test system is SN12C renal. As to conditions: 10 µM unless noted.
Assay [12] has as its system UO-31 renal. As to conditions: 10 µM unless noted.
In assay [13] the test system is TK-10 renal. To be noted: 10 µM unless noted.
The subject of assay [14] is ACHN renal. As to conditions: 10 µM unless noted.
Assay [15] relates to CAKI-1 renal. As to conditions: 10 µM unless noted.
Assay [16] deals with A498 renal. As to conditions: 10 µM unless noted.
Assay [17] has as its system MOLT-4 leukemia. To be noted: 10 µM unless noted.
Assay [18] deals with EKVX NSCLC. As to conditions: 10 µM.
Assay [19] relates to CCRF-CEM leukemia. As to conditions: 10 µM.

The panel holds about 83,000 compounds, 20% with a hit somewhere; the sample as a whole holds those more often.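 Cells were grown in 96-well plates and exposed to the test compound at a single concentration for 48 hours; results are reported as percent growth, with values below 10 considered active.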 Unmarked numbers belong to inactive results. Calls of active or inactive are those of the source.

Regarding `Cc1ccc(NC(=O)CCl)cc1Cl`, the growth in assay [1] is 107%; in [2], 91%; in assay [3], 94.5%; in assay [4], 80.5%; in assay [5] it was 86.8%; in [6] it was 87.2%. The growth in assay [7] is 80.5%; in [8] it was 6.84% (active); in assay [9], 107%; in assay [10], 85.1%; in assay [11] it was 93.6%; in [12], 98.5%. Moreover, the growth in assay [13] was 103%; in assay [14] it was 92.3%; in assay [15], 90.8%; in [16], 119%; in [17] it was 81.8%.
As for `Cc1c(O)c(N=Nc2ccc(C(=O)O)c(O)c2)c2ccccc2c1O`, the growth in assay [1] is 96.9%; in assay [2], 109%; in [3], 105%; in [4], 101%; in assay [5], 77.4%; in assay [6], 96.1%. The growth in assay [7] is 92.5%; in [8], 86.4%; in assay [9], 131%; in assay [10], 92.7%; in assay [18], 66.4%; in [11] it was 96.3%. In addition, the growth in assay [12] was 74.3%; in [13], 116%; in assay [14], 97.6%; in assay [15] it was 84.5%; in assay [16], 86.3%; in assay [19] it was 112%.
In the case of `CCc1c(C)c2ccc(OCC(=O)N=Nc3c(O)[nH]c4ccccc34)c(C)c2oc1=O`, the growth in [1] is -38.6% (active); in assay [2], 30.7%; in assay [3], 19.2%; in assay [4] it was -70.8% (active); in assay [5] it was -9.58% (active); in assay [6], 34.2%. Moreover, the growth in [7] was 22.8%; in assay [8] it was -37.8% (active); in assay [9] it was 64.8%; in [10] it was 32.9%; in assay [18] it was 88.9%; in assay [11], -43% (active). In addition, the growth in assay [12] was 64.8%; in assay [13], 61.3%; in assay [14], 82.2%; in assay [19] it was 10.3%; in assay [17], 8.66% (active).
As for `O=C(NC1CCN(Cc2ccccc2)CC1)c1cc(-c2cccnc2)nc2ccc(Cl)cc12`, the growth in assay [1] is 4.33% (active); in assay [2] it was 95.6%; in assay [3], 91.4%; in [4], 56.2%; in assay [5], 69.2%; in assay [6], 50.2%. The growth in [7] was 8.77% (active); in [8], 45.2%; in assay [9], 94.1%; in [10], 100%; in assay [11] it was 63.1%; in assay [12], 69.2%. Further, the growth was 81.6% in [13]; 81.2% in assay [14]; 82.6% in assay [15]; 67.2% in [16]; 64% in [19]; 58.9% in [17].
As for `Cc1ccc(CC(=O)O)c(C)c1`, the growth in assay [1] is 97.2%; in assay [2], 92.1%; in [3], 102%; in [4], 99.3%; in assay [5] it was 98.3%; in assay [6], 106%. Further, the growth in assay [7] was 98.8%; in [8], 98%; in assay [9], 113%; in assay [10] it was 95.5%; in [18], 109%; in assay [11] it was 99.4%. For the same compound, the growth in [12] was 91.4%; in assay [13], 88.3%; in assay [14] it was 110%; in assay [19], 101%; in [17] it was 105%.
For the compound `C/C=C(/C)C(=O)OC1C=C(CO)C(=O)C(OC(=O)C(C)(O)C(C)Cl)C1C(C)C` (centres undefined), the growth in assay [1] is -32.5% (active); in assay [2], 20%; in assay [3], -1.69% (active); in assay [4] it was -50% (active); in assay [5] it was -24.8% (active); in assay [6], -93% (active). For the same compound, the growth in assay [7] was -77% (active); in assay [8], -75.4% (active); in [9], -48.9% (active); in assay [10], -23.5% (active); in [18] it was -15% (active); in [11], -35.4% (active). Besides, the growth in [12] is -96.5% (active); in assay [13], -17.4% (active); in assay [14], -96.7% (active); in [15], -44.5% (active); in assay [16] it was -74.6% (active); in assay [19], 1.18% (active). The growth in [17] was 0.566% (active).
For the compound `CCCCCCCCc1ccc(OCCOCC[N+](C)(C)CC)cc1` (tested in a mixture with another compound), the growth was 25.5% in assay [1]; 9.08% (active) in assay [2]; 16.4% in [3]; 20.8% in assay [4]; 42.6% in assay [5]; -52.3% (active) in assay [6]. For the same compound, the growth in [7] is 9.07% (active); in assay [8], 29.1%; in [9] it was 16%; in [10], 11.5%; in assay [18], 71%; in assay [11] it was 21.5%. Besides, the growth in [12] was 89.4%; in assay [13] it was 96.1%; in assay [14], 102%; in [15], 98.8%; in [16] it was 73.8%; in [19], 28.7%. Besides, the growth in [17] is 51.4%.
For `COc1cc2oc(-c3ccc(NC(=O)c4ccccc4)cc3)cc(=O)c2c(OC)c1OC`, the growth was 84.3% in [1]; 81% in [2]; 75% in [3]; 90.5% in assay [4]; 71.7% in assay [5]; 85.7% in [6]. Moreover, the growth in [7] is 85.4%; in assay [8], 92.5%; in assay [9], 93.3%; in assay [10], 92.1%; in assay [18] it was 90.8%; in [11], 83.7%. For the same compound, the growth was 88.7% in assay [12]; 91.8% in assay [13]; 83.5% in [14]; 96.8% in [15]; 90.9% in [16]; 82.2% in [19]. In [17], the growth is 92.2%.
